# ± gives the standard deviation of the averaged measurements.
# What was measured:
# [1] = test system: Drosophila melanogaster; assay: olfactory response index (dipstick assay) (fraction of flies (RI; 1 aversion, 0.5 indifferent, 0 attraction)); higher = stronger aversion to the odorant; details: odorant concentration: 1% v/v, male
# [2] = test system: Drosophila melanogaster; assay: as above; details: odorant concentration: 1% v/v, female
# [3] = genotype (tubulin-GAL4 x UAS-RNAi line; control = progenitor): A5
# [4] = genotype (tubulin-GAL4 x UAS-RNAi line; control = progenitor): control
# [5] = genotype (tubulin-GAL4 x UAS-RNAi line; control = progenitor): obp 18a
# [6] = genotype (tubulin-GAL4 x UAS-RNAi line; control = progenitor): obp 22a
# [7] = genotype (tubulin-GAL4 x UAS-RNAi line; control = progenitor): obp 28a
# [8] = genotype (tubulin-GAL4 x UAS-RNAi line; control = progenitor): obp 56a
# [9] = genotype (tubulin-GAL4 x UAS-RNAi line; control = progenitor): obp 56c
# [10] = genotype (tubulin-GAL4 x UAS-RNAi line; control = progenitor): obp 56f
# [11] = genotype (tubulin-GAL4 x UAS-RNAi line; control = progenitor): obp 57a
# [12] = genotype (tubulin-GAL4 x UAS-RNAi line; control = progenitor): obp 57b
# [13] = genotype (tubulin-GAL4 x UAS-RNAi line; control = progenitor): obp 58c
# [14] = genotype (tubulin-GAL4 x UAS-RNAi line; control = progenitor): obp 59a
# [15] = genotype (tubulin-GAL4 x UAS-RNAi line; control = progenitor): obp 83a
# [16] = genotype (tubulin-GAL4 x UAS-RNAi line; control = progenitor): obp 83c
# [17] = genotype (tubulin-GAL4 x UAS-RNAi line; control = progenitor): obp 93a
# [18] = genotype (tubulin-GAL4 x UAS-RNAi line; control = progenitor): obp 99b
# [19] = genotype (tubulin-GAL4 x UAS-RNAi line; control = progenitor): obp 56h
# [20] = genotype (tubulin-GAL4 x UAS-RNAi line; control = progenitor): obp 58b
Compound,"olfactory response index [1, 3]","olfactory response index [1, 4]","olfactory response index [1, 5]","olfactory response index [1, 6]","olfactory response index [1, 7]","olfactory response index [1, 8]","olfactory response index [1, 9]","olfactory response index [1, 10]","olfactory response index [1, 11]","olfactory response index [1, 12]","olfactory response index [1, 13]","olfactory response index [1, 14]","olfactory response index [1, 15]","olfactory response index [1, 16]","olfactory response index [1, 17]","olfactory response index [1, 18]","olfactory response index [1, 19]","olfactory response index [2, 3]","olfactory response index [2, 4]","olfactory response index [2, 5]","olfactory response index [2, 6]","olfactory response index [2, 7]","olfactory response index [2, 8]","olfactory response index [2, 9]","olfactory response index [2, 10]","olfactory response index [2, 11]","olfactory response index [2, 12]","olfactory response index [2, 20]","olfactory response index [2, 13]","olfactory response index [2, 14]","olfactory response index [2, 15]","olfactory response index [2, 16]","olfactory response index [2, 17]","olfactory response index [2, 18]","olfactory response index [2, 19]"
C=C(C)[C@H]1CC=C(C)C(=O)C1 [(S)-carvone],0.57 ± 0.068,0.456 ± 0.062,0.22 ± 0.068,0.372 ± 0.058,0.384 ± 0.14,0.142 ± 0.051,0.186 ± 0.057,0.525 ± 0.15,0.277 ± 0.15,0.4861 ± 0.0015,0.468 ± 0.1,0.657 ± 0.13,0.304 ± 0.27,0.555 ± 0.19,0.382 ± 0.14,0.171 ± 0.066,0.504 ± 0.17,0.729 ± 0.063,0.65 ± 0.074,0.558 ± 0.053,0.775 ± 0.06,0.651 ± 0.073,0.357 ± 0.1,0.678 ± 0.2,0.676 ± 0.1,0.613 ± 0.085,0.73 ± 0.15,0.49 ± 0.07,0.597 ± 0.064,0.739 ± 0.031,0.589 ± 0.045,0.398 ± 0.079,0.715 ± 0.056,0.468 ± 0.041,0.683 ± 0.086
Cc1cnccn1 [2-methylpyrazine],0.457 ± 0.04,0.104 ± 0.039,0.178 ± 0.049,0.155 ± 0.17,0.085 ± 0.043,0.176 ± 0.094,0.293 ± 0.15,0.151 ± 0.066,0.238 ± 0.096,0.261 ± 0.04,0.116 ± 0.1,0.397 ± 0.041,0.305 ± 0.16,0.218 ± 0.18,0.111 ± 0.044,0.1 ± 0.087,0.233 ± 0.078,0.623 ± 0.14,0.415 ± 0.074,0.358 ± 0.17,0.394 ± 0.084,0.527 ± 0.068,0.318 ± 0.099,0.458 ± 0.14,0.674 ± 0.013,0.532 ± 0.066,0.543 ± 0.082,0.159 ± 0.054,0.304 ± 0.15,0.552 ± 0.3,0.478 ± 0.062,0.431 ± 0.12,0.506 ± 0.13,0.381 ± 0.059,0.393 ± 0.099
C=C(C)[C@@H]1CC=C(C)C(=O)C1 [(R)-carvone],0.627 ± 0.12,0.163 ± 0.067,0.206 ± 0.16,0.34 ± 0.1,0.499 ± 0.09,0.396 ± 0.16,0.158 ± 0.14,0.201 ± 0.076,0.207 ± 0.1,0.378 ± 0.18,0.24 ± 0.096,0.541 ± 0.14,0.422 ± 0.069,0.146 ± 0.12,0.472 ± 0.21,0.233 ± 0.12,0.306 ± 0.22,0.747 ± 0.074,0.712 ± 0.019,0.484 ± 0.18,0.5 ± 0.16,0.662 ± 0.12,0.532 ± 0.2,0.712 ± 0.2,0.616 ± 0.13,0.582 ± 0.15,0.685 ± 0.13,0.622 ± 0.14,0.684 ± 0.077,0.711 ± 0.059,0.535 ± 0.06,0.655 ± 0.11,0.708 ± 0.16,0.676 ± 0.022,0.615 ± 0.14
CC(=O)c1ccccc1 [acetophenone],0.629 ± 0.048,0.394 ± 0.035,0.26 ± 0.13,0.231 ± 0.17,0.419 ± 0.18,0.275 ± 0.14,0.265 ± 0.077,0.655 ± 0.15,0.332 ± 0.051,0.318 ± 0.13,0.578 ± 0.18,0.533 ± 0.14,0.745 ± 0.16,0.066 ± 0.075,0.242 ± 0.12,0.326 ± 0.023,0.657 ± 0.11,0.747 ± 0.024,0.69 ± 0.11,0.588 ± 0.13,0.67 ± 0.066,0.656 ± 0.078,0.503 ± 0.066,0.602 ± 0.057,0.801 ± 0.055,0.668 ± 0.1,0.629 ± 0.053,0.621 ± 0.061,0.562 ± 0.14,0.717 ± 0.05,0.45 ± 0.15,0.631 ± 0.082,0.69 ± 0.067,0.376 ± 0.15,0.489 ± 0.037
CCOC(C)=O [ethyl acetate],0.36 ± 0.22,0.266 ± 0.16,0.417 ± 0.15,0.176 ± 0.084,0.311 ± 0.18,0.0854 ± 0.099,0.17 ± 0.14,0.364 ± 0.31,0.236 ± 0.099,0.326 ± 0.14,0.181 ± 0.14,0.324 ± 0.23,0.21 ± 0.068,0.255 ± 0.11,0.352 ± 0.12,0.15 ± 0.14,0.227 ± 0.13,0.677 ± 0.11,0.639 ± 0.27,0.507 ± 0.12,0.669 ± 0.04,0.709 ± 0.13,0.486 ± 0.2,0.3 ± 0.1,0.559 ± 0.26,0.629 ± 0.015,0.61 ± 0.14,0.513 ± 0.31,0.561 ± 0.091,0.502 ± 0.25,0.471 ± 0.087,0.572 ± 0.0067,0.541 ± 0.13,0.2 ± 0.11,0.479 ± 0.06
CCCCCC(C)=O [2-heptanone],0.365 ± 0.086,0.0673 ± 0.066,0.32 ± 0.1,0.304 ± 0.1,0.331 ± 0.084,0.185 ± 0.082,0.239 ± 0.077,0.395 ± 0.14,0.214 ± 0.038,0.368 ± 0.13,0.328 ± 0.063,0.444 ± 0.12,0.339 ± 0.11,0.352 ± 0.13,0.345 ± 0.26,0.138 ± 0.044,0.393 ± 0.17,0.49 ± 0.16,0.483 ± 0.17,0.409 ± 0.092,0.417 ± 0.12,0.526 ± 0.081,0.392 ± 0.12,0.494 ± 0.073,0.452 ± 0.21,0.718 ± 0.062,0.571 ± 0.15,0.277 ± 0.015,0.272 ± 0.051,0.598 ± 0.13,0.4 ± 0.15,0.537 ± 0.17,0.443 ± 0.18,0.28 ± 0.017,0.513 ± 0.22
CCC=O [propanal],0.408 ± 0.047,0.158 ± 0.045,0.029 ± 0.031,0.1 ± 0.017,0.165 ± 0.13,0.111 ± 0.025,0.0917 ± 0.11,0.119 ± 0.083,0.0926 ± 0.076,0.254 ± 0.19,0.0938 ± 0.037,0.498 ± 0.047,0.164 ± 0.14,0.238 ± 0.095,0.289 ± 0.13,0.112 ± 0.019,0.233 ± 0.08,0.637 ± 0.17,0.467 ± 0.19,0.4 ± 0.18,0.583 ± 0.12,0.523 ± 0.039,0.24 ± 0.21,0.479 ± 0.049,0.333 ± 0.22,0.572 ± 0.086,0.66 ± 0.036,0.625 ± 0.097,0.305 ± 0.24,0.611 ± 0.11,0.312 ± 0.14,0.662 ± 0.086,0.688 ± 0.087,0.461 ± 0.039,0.356 ± 0.19

# Reference: the supplement of paper PMC3150612
